Calls of active or inactive are those of the source.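 The calls were made as follows: active = mean duplicate potentiation above the buffer control mean plus 5 SD of buffer wells; inactive = the rest.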
target: Potassium voltage-gated channel subfamily KQT member 2 (Rattus norvegicus) (UniProt O88943); test: KCNQ2 thallium flux enhancement – KCNQ2-CHO-K1 cells, selectivity assay for KCNQ1 potentiator project (AID 493009); conditions: FluxOR thallium flux fluorescence, at 10 µM; hits give high values, scaled: buffer 0, activator control 100;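 also: assay conditions were tuned for KCNQ1 rather than KCNQ2 modulators; signal is max minus min fluorescence divided by baseline after thallium stimulus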
Sequence (O88943 whole entry, looked up): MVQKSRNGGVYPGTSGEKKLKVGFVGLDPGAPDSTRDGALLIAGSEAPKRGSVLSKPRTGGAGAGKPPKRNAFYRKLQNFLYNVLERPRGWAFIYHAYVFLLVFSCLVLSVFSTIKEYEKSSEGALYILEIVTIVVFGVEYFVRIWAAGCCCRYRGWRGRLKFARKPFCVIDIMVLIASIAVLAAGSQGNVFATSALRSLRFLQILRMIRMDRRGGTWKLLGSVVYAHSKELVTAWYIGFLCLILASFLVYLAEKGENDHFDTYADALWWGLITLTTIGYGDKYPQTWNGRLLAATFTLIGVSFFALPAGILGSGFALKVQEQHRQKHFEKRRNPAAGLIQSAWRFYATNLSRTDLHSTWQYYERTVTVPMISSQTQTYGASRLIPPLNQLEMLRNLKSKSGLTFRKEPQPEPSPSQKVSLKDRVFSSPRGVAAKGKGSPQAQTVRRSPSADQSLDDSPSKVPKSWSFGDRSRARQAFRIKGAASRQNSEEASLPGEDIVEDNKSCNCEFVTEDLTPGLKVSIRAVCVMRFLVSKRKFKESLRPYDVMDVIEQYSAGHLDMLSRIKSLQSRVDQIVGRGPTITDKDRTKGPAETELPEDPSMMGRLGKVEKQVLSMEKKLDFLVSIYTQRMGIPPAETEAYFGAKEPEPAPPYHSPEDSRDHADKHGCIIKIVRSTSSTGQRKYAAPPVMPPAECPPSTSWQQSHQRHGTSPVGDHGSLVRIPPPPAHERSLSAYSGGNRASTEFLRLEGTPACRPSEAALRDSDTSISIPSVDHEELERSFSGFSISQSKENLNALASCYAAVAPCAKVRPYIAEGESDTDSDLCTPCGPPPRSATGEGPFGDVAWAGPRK

potentiation, active:
CC(C)c1ccc(NC(=O)C2CC(=O)N=C(N)S2)cc1 (configuration not stated) 227%
O=C(NC(=S)Nc1nc2ccccc2s1)c1ccco1 172%
Cc1cccc(C(=O)NC(=S)N(C)C2CCCCC2)c1 326%
C=CCn1c(O)c(N=NC(=S)Nc2ccc(OC)c(Cl)c2)c2ccccc21 215%
Cc1ccc(N=Cc2cc(Br)cc(Cl)c2O)cc1 142%
CCCCN(CCCC)C(=S)N/N=C/c1c(C)[nH]n(-c2ccccc2)c1=O 239%
CCC(O)C1CCN(Cc2cn(Cc3ccccc3)nc2-c2cc3ccccc3o2)CC1 (configuration not stated) 230%
CCCN(Cc1ccccc1)C(=S)NC(=O)c1ccccc1[N+](=O)[O-] 452%
CC(=O)Nc1ccc(/C=N/N2C(=O)NC(C)(c3ccc(OC(F)F)cc3)C2=O)cc1 (configuration not stated) 234%
Cc1ccc(-c2c(=O)n(O)c3ccccc3[n+]2[O-])cc1 184%

outcome, inactive:
Cc1ccc(C2=CSC3=NS(=O)(=O)CCN23)cc1
Cc1cc(Cl)ccc1OCC(=O)NNC(=O)C1CCCO1 (configuration not stated)
COc1ccc(NC(=O)/C(=C/c2ccc(OC(C)=O)c(OC)c2)NC(C)=O)cc1
S=c1[nH]nc(-c2ccc(Cl)cc2)n1/N=C/C=C/c1ccco1
CCOc1cc(CNCCCN2CCOCC2)ccc1OCC(=O)NC(C)(C)C
Cc1ccc(C(=O)COC(=O)COc2ccccc2C)cc1
Cc1cc(/C=C2\C(=N)N3N=C(C(C)C)SC3=NC2=O)c(C)n1Cc1ccccc1

From PubChem BioAssay
